# Measured values from PubChem BioAssay AID2326 (National Center for Advancing Translational Sciences (NCATS), 2010).
# In all, about 270,000 compounds went through this assay and about 1,100 (0.41%) were called active. About 3% were inconclusive and are not listed. This excerpt belongs to a sample that is enriched for actives. A number with no mark means an inactive call. Calls come from the whole dose curve.
# Test: qHTS Assay for Inhibitors of Influenza NS1 Protein Function; note: actives are rising curves; nearly all actives have a fitted effect of over 50% in size
# Conditions: series mostly up to 46.1 µM; activity, positive = more growth: at the top concentration
# Excerpt: NIH Chemical Genomics Center [NCGC]
# NIH Molecular Libraries Probe Centers Network [MLPCN]
# Assay Submitter (PI): Daniel Engel
# Influenza is a world-wide public health problem and emerging forms of the virus have the potential to cause a pandemic of equal or greater magnitude to the outbreaks recorded in 1918, 1957 or 1968. Vaccine development is proceeding and there also exist two classes of anti-influenza compounds. However these therapeutic modalities are neither fully effective nor widely enough available to fulfill global needs. In addition their potential usefulness against newly emergent strains is not known. Efforts are needed to develop novel agents against influenza virus, including broad-spectrum agents. Identification of small molecules that inhibit NS1 function either directly or by interfering with specific cellular pathways may be a key to increasing our defense against the virus.
# We have miniaturized and optimized a cell based assay in which NS1 from influenza A is expressed in the budding yeast S. cerevisiae. NS1 is a multi-functional protein that counters the host innate immune response and facilitates viral versus cellular gene expression. Expression of NS1 causes a pronounced slow growth phenotype in yeast due to its intrinsic molecular activities. Small molecules that suppress the slow growth phenotype can be identified by a straightforward growth recovery assay using optical density (OD) as the measurement. The same yeast strain not expressing NS1 was used as positive control in the yeast growth recovery assay.
# The yeast S. cerevisiae control and NS1 expressing cells were kindly supplied by laboratory of Dr. Daniel Engel, University of Virginia. Yeast starter cultures were stored in single use aliquots at -80C.
# 1. Yeast culture medium per liter: 1.2 g Yeast Nitrogen Base (w/out amino acids and Ammonium Sulphate), 5.0g Ammonium Sulphate, 0.77g -URA DO (drop-out) Supplement, adjust pH to 6.0. Adjust to 2% glucose prior to inoculating with yeast.
# 2. Yeast assay medium: 1.2 g Yeast Nitrogen Base (w/out amino acids and Ammonium Sulphate), 5.0g Ammonium Sulphate, 0.77g -URA DO (drop-out) Supplement, adjust pH to 6.0. Adjust to 2% D-galactose prior to inoculating with yeast.
# 1. Inoculate 100 mls of yeast culture medium with 1 ml of frozen yeast aliquote. Incubate overnight at 30C, 250RPM.
# 2. Harvest overnight culture at 4000 RPM and wash pellet with 15 mls H2O 3x.
# 3. Re-suspend washed pellet in 10 mls of yeast assay medium.
# 4. Prepare a 1:100 dilution of re-suspended culture in yeast assay medium.
# 5. Dispense 3.5 ul per well of reagents in step 4 in columns 2-48 in a black clear bottom 1536 well plate.
# 6. Dispense 3.5 ul per well of yeast assay medium in column 1 only.
# 7. Transfer 23 nl of compound per well.
# 8. Dispense 3.5 ul per well of yeast assay medium in columns 1-48.
# 9. Read plate using Viewlux protocol for optical density 600 (OD600) using excitation filter 600nm.
# Potency is the fitted concentration of half-maximal effect.
SMILES,"activity, positive = more growth",Potency
O=c1cc(O)nc(SCc2ccccc2Cl)[nH]1,–,5.01 µM (active)
Cc1cc(=O)[nH]c(SCc2cccc(F)c2)n1,-3.47%,–
COc1ccc(CC(=O)N/N=C/c2cc([N+](=O)[O-])cc(Br)c2O)cc1,5.43%,–
COCCCn1c2nc3ccccc3nc2c2c(=O)n(Cc3ccc(Cl)cc3)c(C)nc21,-0.53%,–
C[C@@H](C(=O)Nc1ccc2ccccc2c1)[C@@H]1C[C@@]1(C)[C@@H](NC(=O)c1cccnc1)c1ccccc1,–,12.6 µM (active)
Cc1cc(C)c(SCCc2ccncc2)c(C)c1,-40.4%,–
O=C(O)CC(c1ccccc1)n1cnnn1 (configuration not stated),-1.31%,–
O=C(NC(=S)Nc1ccc(Cl)cc1Cl)C1CC1,-10.3%,–
Cc1ccc(-n2c(SCC(=O)N3CCC(C(=O)O)CC3)nc3ccccc3c2=O)cc1C,11.5%,–
COc1ccc(C(C(=O)NC2CCCCC2)N(C(=O)Cc2c[nH]c3ccccc23)c2ccccc2)cc1OC (configuration not stated),–,11.2 µM (active)
O=S(=O)(NCc1ccc(Cl)cc1Cl)c1cccs1,-58.9%,–
CSc1nccc(NC(=O)c2ccc(C(C)(C)C)cc2)n1,-43.5%,–
COCCN1C(=O)N(c2ccc(Cl)cc2)C(=O)C1CC(=O)Nc1cc(OC)cc(OC)c1 (configuration not stated),-4.12%,–
CCOc1ccc(Nc2nc(Cl)nc(N3CCN(c4ccc(OC)cc4)CC3)n2)cc1,–,10 µM (active)
Cc1cccnc1CC(C)NC(=O)c1cc(COc2cncc(Cl)c2)on1 (configuration not stated),-7.9%,–
Clc1c(OCCCn2ccnc2)ccc2ccccc12,-92.1%,–
O=[N+]([O-])c1ccc(NC(=S)N2CCN(c3ccccn3)CC2)cc1,-11.2%,–
COc1cc(CNCc2ccc(OC)c3ccccc23)cc(OC)c1OC,12.4%,–
FC(F)(F)C1CCCN(c2nsc3ccccc23)C1 (configuration not stated),-121%,–
O=S(=O)(c1ccc(OCC(O)CN2CCN(c3ccccc3Cl)CC2)cc1)N1CCOCC1 (configuration not stated),–,1.26 µM (active)
COc1ccc(C=C(C#N)C#N)c(CSc2ccccn2)c1,-3.49%,–
COc1ccc(C(=O)NC(=S)N2CCCCC2c2cccnc2)cc1OC (configuration not stated),-12%,–
O=c1c2ccccc2ncn1/N=C/c1ccccc1,-8.05%,–
O=C(CCCN1C(=O)/C(=C/c2cccs2)SC1=S)Nc1ccc(O)cc1,-5.71%,–
O=C(NCCCN1CCOCC1)c1ccc2c(c1)N(Cc1cccc(F)c1)C(=O)c1ccccc1S2,2.04%,–
Cc1ccc(CNC(=O)C(=O)c2cn(CC(=O)N3CCCC3)c3ccccc23)cc1,1.2%,–

SMILES,"activity, positive = more growth",Potency
Cc1ccc(SCC(=O)c2sc(-c3ccccc3)nc2C)cc1,-13.1%,–
Cc1nc(N2CCOCC2)sc1C(=O)NN,5.54%,–
CC1CCN(C2=NC(=O)/C(=C/c3ccc(O)cc3)S2)CC1,15%,–
COc1ccc(NC(=O)CSc2nc3ccccc3c(=O)n2C)cc1,2.09%,–
O=C(CC(n1cncn1)C(Cl)(Cl)Cl)c1ccc([N+](=O)[O-])cc1 (configuration not stated),-84.2%,–
Cc1cc(C(=O)N/N=C/c2ccccc2[N+](=O)[O-])c(C)o1,-0.261%,–
Cc1cccc(N=C2NN=C(c3c[nH]c4ccccc34)CS2)c1,–,14.1 µM (active)
Cc1ccc(NC(=S)NCCc2ccc(Cl)cc2)c(C)c1,-44.7%,–
COc1ccc(C2CC(c3cccs3)=NN2C(=O)COC(=O)c2cc3ccccc3cc2O)cc1OC (configuration not stated),24.1%,–
O=C(/C=C/c1ccco1)NC(=S)Nc1ccccc1Br,13.4%,–
Oc1ccccc1-c1cc(-c2ccc(Cl)cc2)n[nH]1,-6.76%,–
Cc1ccc(N(Cc2cc(=O)[nH]c3ccccc23)C(=O)CCl)cc1,2.46%,–
O=C(COc1ccc(Cl)cc1Cl)N/N=C/c1ccccn1,-55.6%,–
O=C(Cc1ccc(Cl)cc1)NC(=S)Nc1ccccc1O,5.46%,–
CCOc1cc(CO)ccc1OCC(=O)N1CCCCC1,3.05%,–
Cc1ccc(S(=O)(=O)Nc2ccccc2CNc2c(C)n(C)n(-c3ccccc3)c2=O)cc1,-70%,–
O=C(Nc1ccc(C2CC2(Cl)Cl)cc1)c1cccc([N+](=O)[O-])c1 (configuration not stated),-29.5%,–
O=C(O)CC(CC(=O)N1CCOCC1)c1ccccc1 (configuration not stated),4.06%,–
Cc1cccc([C@@H]2[C@@H]3C(=O)N(Cc4ccccc4)C(=O)[C@@H]3[C@]3(C)C(=O)N(c4ccc(Br)cc4)C(=O)N23)c1,–,11.2 µM (active)
COc1ccc(/C=C2\SC(=O)N(CCC(=O)NCCCn3ccnc3)C2=O)cc1,-0.375%,–
COc1ccccc1-c1noc(CSc2nc(C)cc(=O)[nH]2)n1,1.14%,–
CCc1ccc(S(=O)(=O)Nc2cc3c(cc2N2CCCCC2)n(C)c(=O)c(=O)n3C)cc1,–,2.82 µM (active)
COc1ccc(S(=O)(=O)Nc2c(C)n(C)n(-c3ccccc3)c2=O)cc1,–,3.98 µM (active)
CCN(CC(=O)Nc1ccc(C)c(S(=O)(=O)N(C)C)c1)Cc1ccccc1,-2.09%,–
O=C(Nc1nnc(C2=COCCO2)o1)c1ccc([N+](=O)[O-])s1,-17.1%,–
Cc1cc(C)nc(NC(=O)C(C)N2C(=O)c3ccccc3C2=O)n1 (configuration not stated),3.33%,–
